# Compound activity (PubChem BioAssay)
# An excerpt weighted towards active compounds, which were near 6.5% of everything screened.
# Vaccinia mCherry: inhibitors of vaccinia virus infection (mCherry reporter signal). Vaccinia virus mCherry reporter infection, fluorescence. Potency, µM (top dose mostly 36.5 µM), usual class: inhibitors. 310,000 compounds, 0.63% hits. AID 720579; calls by dose curve; tested in A549 cells; also: nearly all actives have a fitted effect of over 35% in size
# Lassa entry inh: Lassa virus entry inhibition | Lassa virus pseudotype entry inhibition, cell reporter | Potency, µM (doses to about 37.9 µM), usual class: inhibitors | 300,000 compounds, 1.2% hits | AID 540256; calls by dose curve; tested in HEK293 cells; also: nearly all actives have a fitted effect of over 50% in size
# HCMV antiviral: inhibitors of human cytomegalovirus; HFF cells, HCMV-luciferase reporter, 72 h; stronger effect = lower value; activity change, negative = inhibition, % at 57.5 µM; 410,000 compounds, 4.5% hits; in the data active = activity change below about -60%; inconclusive = no clear call, values can overlap the other calls; inactive = above about -39%
#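 Human foreskin fibroblasts infected with luciferase-reporter HCMV at MOI 1 PFU/cell, compounds at two doses. Luciferase measured 72 h post infection; normalized to buffer-only basal and Salinomycin (10uM) controls.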
# FMDV antiviral: blocks foot and mouth disease virus; FMDV antiviral cell-based qHTS; Potency, µM (highest dose often 57.9 µM), usual class: inhibitors; 410,000 compounds, 1.2% hits; AID 1159524; calls by dose curve; tested in HEK293T cells; also: read-out not given here; nearly all actives have a fitted effect of over 45% in size
# Marburg entry inh: blocks Marburg virus binding to or entry into cells; AID 540276; Potency, µM (top dose mostly 37.8 µM), usual class: inhibitors; 300,000 compounds, 1.8% hits; Marburg virus pseudotyped entry inhibition, cell reporter; calls by dose curve; tested in HEK293 cells
# Vaccinia Venus: vaccinia inhibition (Venus reporter). 330,000 compounds, 0.46% hits. Vaccinia virus Venus reporter expression, fluorescence. Potency, µM (highest dose often 36.5 µM), hits mostly inhibitors. AID 720580; calls by dose curve; tested in A549 cells; also: nearly all actives have a fitted effect of over 30% in size
# Numbers stand for hits; – = inactive; ? = inconclusive; · = no result given; [ ] = another dose, or the depositor's remark.
SMILES,Vaccinia mCherry,Lassa entry inh,HCMV antiviral,FMDV antiviral,Marburg entry inh,Vaccinia Venus
COc1ccccc1-c1ccc(=O)n(CC(=O)NC2CCc3ccccc32)n1 (centres undefined),–,–,-87,–,?,–
CCc1nc(N)nc(N)c1-c1ccc(N(C)Cc2ccccc2)c([N+](=O)[O-])c1,?,?,-97.2,22.4µM,0.891µM,1µM
Cc1cc(C(=O)COc2cc(F)ccc2[N+](=O)[O-])c(C)n1CC1CCCO1 (centres undefined),·,·,-65.7,–,·,·
CCn1c(SC(C)C(=O)NCc2ccco2)nnc1-c1ccccc1 (centres undefined),–,·,·,·,·,–
CCN(CC)C(=O)CSc1nc2sc3c(c2c(=O)n1CCCOC)CCC3,–,–,-76.1,–,–,–
Cc1ccc(S(=O)(=O)N(CCCN2CCCC2=O)Cc2cc3c(C)ccc(C)c3[nH]c2=O)cc1,·,–,-63.7,–,?,·
COc1ccc(N(CN2C(=O)[C@@H]3[C@@H](C2=O)[C@H]2C=C[C@@H]3C2)C(=O)c2ccco2)cc1,·,·,·,·,–,·
C=CCN=C1S/C(=C\N(C)C)C(=O)N1S(=O)(=O)c1ccc(C)cc1,·,·,–,–,·,·
CCCCn1c(O)c(C(=O)/C=C/c2ccc3c(c2)OCO3)c(=O)[nH]c1=O,?,?,–,?,–,–[7.34 µM]
CN(C1CCCCC1)S(=O)(=O)c1ccc(NC(=O)c2ccco2)cc1,·,11µM,–,–,–,–
COc1ccccc1Nc1nnc(SCC(=O)c2cc(C)n(CC3CCCO3)c2C)s1 (centres undefined),·,–,-76.1,–,–,–
COc1cccc(OC)c1OCCNC(C)(C)C,·,–,–,–,–,–
COc1cc(NC(=O)c2nnn(CC(=O)Nc3cc(C)ccc3C)c2N)cc(OC)c1,–,–,-70,–,·,–
OCC1(CCOc2ccccc2)CCN(Cc2cn[nH]c2-c2ccc(F)cc2)CC1,–,–,?,–,3.98µM,–
Cc1nn(-c2ccccc2)c(Cl)c1CN(C(=O)CCl)c1ccc(Cl)cc1,–,?,-99.4,–,?,–
OC(c1ccc(CN2CCCCC2)cc1)c1ncc(-c2ccccc2F)[nH]1 (centres undefined),–,·,–,–,·,–
CC1CC(C)(C)CC2(C1)NC(=O)N(CC(=O)N1CCN(Cc3ccc(C#N)cc3)CC1)C2=O (centres undefined),?,?,-84,?,?,–
CCN(CC)S(=O)(=O)c1cc(NC(=O)c2cc(-c3ccccn3)nc3ccccc23)ccc1C,·,·,–,–,·,·
CCN(c1ccccc1)S(=O)(=O)c1ccc(Cl)c(NC(=O)CSc2ncn[nH]2)c1,–,–,-101,–,–,–
CCCN1C(=O)C(Cc2nc3ccccc3c(=O)n2CC)c2cc(Br)ccc21 (centres undefined),–[7.34 µM],–,-73,–,–,–[7.34 µM]
CN(C)c1ccc(N=Nc2ccccc2C(=O)OCC(=O)N(C)C2CCCCC2)cc1,–,?,–,–,?,–
O=c1nc(/C=C/c2cccn2-c2ccc([N+](=O)[O-])cc2)cc(C(F)(F)F)[nH]1,–,–,–,–,–,–
COc1cccc(N2CC(NC(=O)C(=O)c3c(C)[nH]c4ccccc34)CC2=O)c1 (centres undefined),–,–,–,–,–,–
O=C(O)c1ccc(-n2c(=O)c3ccccc3c3ccccc3c2=O)cc1,–,–,–,35.5µM,–,–
COc1ccc(Cl)cc1Nc1cc(C)nc2ccccc12,·,·,-86.8,?,·,·
SMILES,Vaccinia mCherry,Lassa entry inh,HCMV antiviral,FMDV antiviral,Marburg entry inh,Vaccinia Venus
O=C(NCC1CCC2(CCN(Cc3cccn3-c3ccc(Cl)cn3)CC2)O1)c1ccccc1 (centres undefined),–,·,·,–,·,–
O=C(/C=C/c1ccco1)Nc1ccc(Oc2ccc(Cl)cc2)cc1,?,?,-68,?,?,?
CC(C)C(=O)NC(c1cccc([N+](=O)[O-])c1)c1c(O)ccc2ccccc12 (centres undefined),–,–,–,–,–,–
CCC1(c2ccc(Cl)cc2)NC(=O)N(CC(=O)NCc2ccc(F)cc2)C1=O (centres undefined),–,?,–,–,?,–
CC(C)=CCN1C(=O)[C@]2(O[C@H](C)CC3=CCCC32)c2c(Br)cccc21 (some centres undefined),·,·,·,·,–,·
COC(=O)c1cn([C@@H]2C[C@@H](C(=O)Nc3cccc(SC)c3)N(C3CCCC3)C2)nn1,–,·,·,–,·,–
O=C(NCCN1CCN(c2ccc([N+](=O)[O-])cc2)CC1)NCc1ccccc1,·,·,-94,–,·,·
CCCSC1=C(C#N)[C@H](c2ccc(OC)cc2)C2=C(CC(C)(C)CC2=O)N1,·,·,·,·,–,·
COc1ccccc1CNc1nc(Nc2ccc(C)cc2C)c2sccc2n1,–,·,-76,?,·,–
O=C(CN(c1cccc(C(F)(F)F)c1)S(=O)(=O)c1ccccc1)Nc1cccc(Cl)c1,?,–,-66,?,·,?
CS(=O)(=O)c1ccc(Cl)c(NC(=O)CSc2n[nH]c(-c3cccs3)n2)c1,·,·,–,–,·,·
N/C(COc1cc(Cl)cc(Cl)c1)=N\O,–,–,-64.9,–,?,–
CCOC(=O)C(Cc1ccccc1)(Nc1ccccc1OC)C(O)c1ccc(C#N)cc1 (centres undefined),·,·,-66,·,·,·
COc1ccc(C(=O)Oc2c(CN3CCOCC3)cc(Cl)c3cccnc23)cc1,·,–,-75.1,–,?,?
